The sample as a whole holds a higher share of hits than the screen did.
KDM5B inh: KDM5B demethylase inhibition; KDM5B demethylase, FDH-coupled NADH fluorescence (FDH is formaldehyde dehydrogenase); Potency, µM (highest dose often 57.7 µM), hits mostly inhibitors; Q9UGL1; 220,000 tested, 2.6% active; active means well fitted inhibition curve with a large enough effect; further: nearly all actives have a fitted effect of over 70% in size
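qHTS format, multiple compound concentrations. Buffer 50 mM HEPES pH 7.5/0.01% Tween-20; 200 nM KDM5BΔAP final; 10 min compound preincubation; substrate-mix levels 12.5 µM peptide, 25 µM α-KG, 0.25 mM NAD⁺; 30 min RT; ΔRFU.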
Hits are given with their value; n = inactive.

SMILES	KDM5B inh
CC(NC(=O)c1ccc(OC2CCN(S(=O)(=O)N(C)C)CC2)cc1)c1cccs1 (centres undefined)	n
CCNC(=O)NC(=O)CN(CCC1CCCCC1)CC(N)=O	n
COCCOc1cc(-c2noc([C@@H]3CCCN3Cc3ccncc3)n2)ccn1	35.5µM
Cc1ccc(Cl)cc1NC(=O)C1CC(=O)N(C2CCCCC2)C1 (centres undefined)	n
CC(=O)NC1(C)CCN(Cc2ccccc2-c2ccc3c(ccn3C)c2)C1 (centres undefined)	35µM
COc1ccccc1CCC(=O)N1CCC(n2nccc2NC(=O)CC(C)C)CC1	n
CCc1cc(SC#N)cc(CC)c1N	n
Cc1ccncc1C(=O)N1CCOc2c(O)cc(-c3ccccc3C)cc2C1	n
COCCNC(=O)c1ccc2c(c1)N(C)C(CC(=O)NCC(C)(C)C)CO2 (centres undefined)	28.2µM
Cc1cccc(NC(=O)C2CC(=O)N(c3n[nH]c4cccc(F)c34)C2)c1C (centres undefined)	n
O=C(C1CC(=O)N(c2n[nH]c3cccc(F)c23)C1)N1CCCC1 (centres undefined)	n
CCN(C)C(=O)C(C)N1CCc2onc(C(c3ccccc3)c3ccccc3)c2C1 (centres undefined)	n
CC(O)CSc1nc2c(c(=O)n(C)c(=O)n2C)n1Cc1ccc(Cl)cc1 (centres undefined)	n
S=C(NCCCCCCNC(=S)Nc1cccc(Cl)c1)Nc1cccc(Cl)c1	n
COc1ccc(NC(=O)Cn2nc(-c3cc(C)ccc3C)c3c(c2=O)CCCC3)cc1	n
Cc1noc2c(N3CCOCC3)cc(-c3cccnc3)nc12	n
COc1cc(NC(=O)c2cc3n(n2)CC(c2ccc4c(c2)OCO4)OC3)c(OC)cc1Cl (centres undefined)	n
O=C(Cc1c[nH]c2ncc(-c3ccc(F)c(Cl)c3)cc12)NCc1cccnc1	32µM
COc1cccc(Nc2ncc3c(n2)C(C)(C(=O)NCc2cccnc2)CC3)c1 (centres undefined)	n
CNc1c(NC(=O)c2ccc(OC)c(Br)c2)c(=O)oc2ccccc12	n
CCOc1ccc(NC(=O)Cc2coc3cc(C)c(C(C)C)cc23)cc1S(=O)(=O)N(C)C	n
Cc1ccccc1Nc1nc(CSc2nnc3n2CCCCC3)cs1	n
Cc1noc([C@@H]2CN(C(=O)c3cccc4[nH]ccc34)C[C@H]2CO)n1	28.2µM
CCc1ncc2c(N3CC4CCC(C3)N4CC(F)(F)F)nc3ccccc3n12	71µM
COc1ccc(Cl)cc1-c1ccc2c(c1)C(=O)N1CC[C@H](NC(=O)C3CCCC3)[C@H]1C(=O)N2	n
SMILES	KDM5B inh
Cc1ccc(SCCNC(=S)Nc2cccc(Cl)c2C)cc1	n
CC(C)C1CC(C)(C)c2ccc(O)cc21 (centres undefined)	n
O=C(Nc1cccc(C(F)(F)F)c1)c1nc2c(o1)CCN(Cc1cnc[nH]1)CC2	n
O=S(=O)(c1ccc2c(c1)CCN2)N1CCCCC1	n
CN(C)C[C@@H]1CN(C)C[C@H]1NC(=O)c1cc(F)ccc1F	n
COc1ccccc1CC(=O)NC1CCN(c2cc(C(F)(F)F)ncn2)CC1	n
O=C(Cn1nc2c(-c3nc(-c4cccc(F)c4)no3)cccn2c1=O)NCc1ccc(F)cc1	n
CCOC(=O)C1(Cc2cccc(OC)c2)CCCN(C(=O)c2ccc(OC)o2)C1 (centres undefined)	n
Cc1nnc2n1CCC(NC(=O)c1ccc3cc[nH]c3c1)CC2 (centres undefined)	28.2µM
C=CCn1c(SCc2ccc(Cl)cc2)nc2c1c(=O)n(C)c(=O)n2C	n
COc1ccc(OCCN(C)C(=O)c2cccc3c(=O)c(C)c(-c4ccccc4)oc23)cc1	n
Nc1nccnc1C(=O)NCCc1c[nH]c2ccccc12	n
CN1[C@@H](CCC(=O)N2CCc3ccccc32)CNC(=O)[C@@H]2[C@H]1CCN2Cc1cccs1	n
O=C(NCCc1nc2ccccc2[nH]1)c1cccc(N2CCCN(Cc3ccccc3)C2=O)c1	n
CN(C)C[C@@H]1CN(c2ccncn2)C[C@H]1NC(=O)c1ccc(Cl)cc1	n
Cc1ccc(NC(=O)CN(C)S(=O)(=O)c2cnc[nH]2)cc1	n
Cc1ncc2n1C(=O)N(C1CCN(Cc3ccc(C(F)(F)F)cc3)CC1)C2	n
Nc1nc(CN2CCN(C(=O)c3cccc(C(F)(F)F)c3)CC2)nc2ccccc12	n
COc1cccc(-c2ccc3ncn(-c4ccc(F)cc4F)c(=O)c3n2)c1	n
Cc1[nH]c(=O)c(C#N)cc1C(=O)N1CCCC2(CCC(=O)N(C3CC3)C2)C1 (centres undefined)	28µM
COCCn1c(=O)c2c(n1Cc1ccccc1)CN(Cc1cccnc1OC)CC2	35µM
CN1CCN(Cc2nc3c(c(=O)n(C)c(=O)n3C)n2Cc2ccccc2F)CC1	n
Cc1ccc(C)c(-c2nn(CC(=O)Nc3cc(F)ccc3F)c(=O)c3c2CCCC3)c1	n
O=C(c1cccs1)N(Cc1cccc2[nH]ccc12)C1CC1	n
CCO[C@H]1CN(Cc2cnc(SCc3ccccc3)nc2)C[C@@H]1O	n
SMILES	KDM5B inh
COc1cccc(CN2CCC3(CC2)NCCc2c3[nH]c3ccc(OC)cc23)c1	25µM
O=C(NC1CCN(c2cc(-c3cccs3)[nH]n2)C1)c1ccccc1Cl (centres undefined)	14µM
CCOC(=O)c1nn(Cc2ccc(OC)cc2)c2c1CN(C(=O)c1cn3ccccc3n1)CC2	n
O=C(CSc1nc(=O)n(Cc2ccco2)c2c1CCC2)NCc1ccco1	n
O=C1CCN(Cc2ccc(C(F)(F)F)cc2)CCCC(c2nc(-c3cccnc3)no2)CCN1 (centres undefined)	n
Cc1occc1-c1nnc(SCC(=O)c2cc(C)n(C3CC3)c2C)n1-c1ccccc1	n
CC(=O)c1ccc(NC(=O)CSCc2cccc(F)c2)cc1	n
COc1cccc(N2C(=O)NC(=NC3CCCCC3)C23CCCN([S+](=O)([O-])c2cccc(C(F)(F)F)c2)C3)c1 (centres undefined)	n
Cc1cc(SCC(=O)Nc2ccc(F)c(F)c2F)nc2ccccc12	n
CCC(CC)C(=O)N1CCC2(CC1)C(=O)N(CC)c1ccccc12	n
COc1cccc(C(=O)NCc2ccc(C)cc2)c1	n
c1cc(-c2cc3c(ccn3Cc3ccncc3)c(N3CCOCC3)n2)cc(N2CCOCC2)c1	20µM
COc1ccc(C(NC(=O)c2sc(-c3ccsc3)nc2C)c2nccn2C)cc1 (centres undefined)	n
CCOc1ccc(C(=O)Nc2ccc3oc(-c4cccc(C)c4)nc3c2)cc1[N+](=O)[O-]	n
CC(=O)NCCNc1cc(C)c2ccc(Cl)cc2n1	25.1µM
CCCN1C(=O)C2(C(=C(O)c3ccc(OCC)cc3)C(=O)C(=O)N2CCOC)c2ccccc21 (centres undefined)	n
CC1=C(c2ccc(C)c(C)c2)S(=O)(=O)NC1=NC(C)C12CC3CC(CC(C3)C1)C2 (centres undefined)	n
CCCCCCCCCCCC(=O)N/N=C\CC(C)C	n
CC(C)n1nc(C(=O)Nc2nc(-c3ccc(F)cc3)cs2)c2ccccc2c1=O	n
CN(Cc1cccs1)C(=O)c1cc(-c2ccncc2)nc2ccccc12	n
Cc1cn2nc(C(=O)NCc3cccc(Cl)c3)cc2c(N2CCSCC2)n1	14µM
Cc1ccccc1NC(=O)c1cc(C2CC2)nc2ccccc12	n
CCC(O)C(=O)N1CCc2onc(-c3ccc(-c4ccccc4)cc3)c2C1 (centres undefined)	n
CC12CCCC(C(N)=O)(CCC1)C2	n
COc1cc2c(cc1OC)C(C[C@H]1CN(S(=O)(=O)c3ccccc3)CC[C@H]1CC(=O)O)=NCC2	25µM

Compound activity from PubChem BioAssay.
